Compound activity from PubChem.
KCNH2 WT inh: KCNH2 (human, wildtype) channel inhibition | 340,000 compounds, 0.37% hits | AID 720551 | activity change, % at 1.84 µM | U2OS, BacMam KCNH2, thallium flux FluxOr; active compounds read low | Q12809;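 active means maximum activity change below -70%; inconclusive means maximum activity change between -70% and -50%; inactive means maximum activity change above -50%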; further: on the % scale 0 is the no-effect control and ±100 the full control effect
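U2OS cells transduced with wild-type KCNH2 virus are loaded with FluxOr dye for 45 min, and thallium flux is measured in kinetic reads before and after stimulation buffer. Rate constants are normalized to DMSO controls.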
KCNH2 3.1 inh: inhibitors of human KCNH2 3.1 potassium channel isoform; AID 720553; activity change, % (tested at about 1.8 µM); U2OS KCNH2 3.1, thallium flux FluxOr; active compounds read low; 340,000 compounds, 0.95% hits;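 active means maximum activity change below -70%; inconclusive means maximum activity change from -70% to -50%; inactive means maximum activity change above -50%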;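 further: thallium influx rate constant from kinetic fluorescence after stimulation buffer; on the % scale 0 is the no-effect control and ±100 the full control effect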
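Steps: virus added to U2OS suspension (4 h, RT, dark); medium with 10% FBS added, cells plated, 37 C overnight; FluxOr/Red40 loading buffer 45 min RT; stimulation buffer, 2 min kinetic read; rate constant normalized.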
MBNL1 CUG block: inhibitors of human MBNL1 binding to CUG repeat RNA; TR-FRET MBNL1-His/biotin-(CUG)12 binding, 665/545 ratio; 280,000 compounds, 0.036% hits; Potency, µM (series often up to 57.5 µM), for inactives: at the highest dose activity change, negative = inhibition, hits mostly inhibitors; Q9NR56; AID 2675; active means well fitted inhibition curve with a large enough effect in the signal ratio, with a control signal flat, not every such curve was filed as active; inconclusive means small, poorly fitted or top-dose-only effect, or effect the other way, or a change in a side signal; inactive means no such curve, though single readings can be large or run the other way; the % refers to the signal ratio; further: potency means the concentration at half of the fitted maximal effect; on the % scale 0 is the no-effect control and ±100 the full control effect
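His-tagged MBNL1 binding to biotinylated (CUG)12 RNA was measured by TR-FRET using terbium anti-His antibody (0.055 ng/ul final) and streptavidin-XL665 (5 nM final). Compounds were titrated 92 nM to 58 uM; 60 min at room temperature.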
PLK1 PBD inh: blocks phosphopeptide binding to human PLK1 polo-box domain; Plk1 PBD binding of FITC phosphopeptide, fluorescence polarization; Potency, µM, without a hit: max response, negative = inhibition, hits mostly inhibitors; 360,000 compounds, 2.8% hits; AID 720504; further: potency means the concentration at half of the fitted maximal effect; series mostly up to about 57 µM; on the % scale 0 is the no-effect control and ±100 the full control effect; nearly all actives have a fitted effect of over 65% in size
VDR inh: inhibitors of human vitamin D receptor; VDR-SRC2-3 peptide fluorescence polarization, 2 h; Potency, µM, for the others: max response, negative = inhibition, most hits filed as inhibitors; 400,000 compounds, 0.93% hits; further: potency means the concentration at half of the fitted maximal effect; on the % scale 0 is the no-effect control and ±100 the full control effect
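Fluorescence polarization assay measuring small-molecule disruption of VDR binding to the coregulator peptide SRC2-3. Compounds were pin-transferred (23 nl) into the reagent mix and incubated 2 h at room temperature before reading.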
CBFb-RUNX1 inh: inhibitors of human CBF-beta and RUNX1 interaction. Q01196+Q13951. AlphaScreen CBFb-His/RUNX1-biotin binding, biochemical. Potency, µM (series often up to 59.8 µM), without a hit: at the highest dose activity, negative = inhibition, usual class: inhibitors. 230,000 tested, under 10 active. AID 1477; further: % of control where 0% means no effect
Target sequence (Q01196 whole entry, looked up): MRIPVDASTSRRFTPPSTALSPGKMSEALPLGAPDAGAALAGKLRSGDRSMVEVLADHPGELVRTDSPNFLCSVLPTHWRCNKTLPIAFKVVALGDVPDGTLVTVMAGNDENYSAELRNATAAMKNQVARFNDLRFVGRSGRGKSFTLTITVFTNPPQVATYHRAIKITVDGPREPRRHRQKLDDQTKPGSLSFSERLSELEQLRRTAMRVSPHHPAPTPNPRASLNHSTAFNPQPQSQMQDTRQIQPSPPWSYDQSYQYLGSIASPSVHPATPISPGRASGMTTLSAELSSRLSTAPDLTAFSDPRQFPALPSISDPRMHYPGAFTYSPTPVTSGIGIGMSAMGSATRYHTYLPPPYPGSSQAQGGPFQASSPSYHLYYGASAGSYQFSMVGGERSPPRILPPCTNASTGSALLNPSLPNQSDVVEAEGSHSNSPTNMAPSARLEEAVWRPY
Target sequence (Q13951 whole entry, looked up): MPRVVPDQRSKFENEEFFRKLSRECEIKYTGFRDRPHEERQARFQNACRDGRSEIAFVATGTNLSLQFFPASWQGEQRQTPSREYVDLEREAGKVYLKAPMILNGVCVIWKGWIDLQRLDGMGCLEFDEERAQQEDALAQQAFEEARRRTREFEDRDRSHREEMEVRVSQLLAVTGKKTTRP
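Read-out: AlphaScreen. Format: His-CBF-beta with biotinylated RUNX1 (30 nM each) preincubated 20 min, compound 15 min, Ni-chelate plus streptavidin beads 90 min; room temperature throughout.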
USP1-UAF1 confirm: USP1-UAF1 deubiquitinase inhibition validated | 50 compounds, 50% hits | shares compounds with VDR inh | Ub-Rhodamine cleavage, fluorescence kinetic read | Potency, µM (highest dose often 56.8 µM), without a hit: at the highest dose activity change, negative = inhibition, hits mostly inhibitors
VDR confirm: inhibits human vitamin D receptor, primary hit validation | shares compounds with VDR inh | 840 compounds, 89% hits | VDR-coactivator inhibition assay, qHTS confirmation | AID 602199 | Potency, µM, usual class: inhibitors; further: potency means the concentration at half of the fitted maximal effect
VDR FP fluor: VDR (human) coactivator binding inhibition, fluorescein polarization; shares compounds with VDR inh; VDR-coactivator binding, fluorescein fluorescence polarization; Potency, µM (titrated, usually from 57.1 µM), for the others: at the top dose activity change, negative = inhibition, actives largely listed as inhibitors; 840 compounds, 48% hits; further: potency means the concentration at half of the fitted maximal effect
VDR bla: VDR (human) inhibition, cell-based beta-lactamase validation; AID 602202; shares compounds with VDR inh; Potency, µM (highest dose often 46.1 µM), for the others: top-dose activity change, negative = inhibition, hits mostly inhibitors; 840 compounds, 23% hits; VDR beta-lactamase reporter cells, FRET ratio; cells co-treated with VDR agonist LG190178; further: potency means the concentration at half of the fitted maximal effect; on the % scale 0 is the no-effect control and ±100 the full control effect
VDR viability: cell toxicity, VDR inhibitor hit counter-screen. shares compounds with VDR inh. cytotoxicity counter-screen, cell viability, qHTS. Potency, µM (highest dose often 48.3 µM), inactives show at the top dose activity change, negative = cytotoxicity, most hits filed as cytotoxic. 840 compounds, 18% hits;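 further: potency means the concentration at half of the fitted maximal effect; plate controls were DMSO for no effect and high-concentration cycloheximide for full effect; nearly all actives have a fitted effect of over 75% in size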
TbPYK confirm: Trypanosoma brucei pyruvate kinase inhibition, cherry-pick confirmation; 890 compounds, 67% hits; Potency, µM (top dose mostly 76.9 µM), for the others: at the top dose activity change, negative = inhibition, actives largely listed as inhibitors; recombinant TbPYK, Kinase-Glo ATP luminescence; shares compounds with PLK1 PBD inh; further: potency means the concentration at half of the fitted maximal effect; on the % scale 0 is the no-effect control and ±100 the full control effect; nearly all actives have a fitted effect of over 70% in size
TbPYK orthogonal: orthogonal confirmation of Trypanosoma brucei pyruvate kinase inhibitors | shares compounds with PLK1 PBD inh | 890 compounds, 62% hits | AID 720584 | recombinant TbPYK, ADP-Glo luminescence, 60 min | Potency, µM (doses to about 76.9 µM), without a hit: at the highest dose activity change, negative = inhibition, usual class: inhibitors; further: potency means the concentration at half of the fitted maximal effect; on the % scale 0 is the no-effect control and ±100 the full control effect; nearly all actives have a fitted effect of over 75% in size
Numbers without * were called inactive; ? = inconclusive; · = no result given; [ ] = remark or other dose. Sampled rows, rich in hits. Any-hit rate of the full collection: about 3.8%. Unless noted, the call rests on the fitted dose curve; in most records, active means well fitted curve in the direction sought with a large enough effect; inconclusive means small, poorly fitted or top-dose-only effect, or another doubt; inactive means no such curve, though single readings can be large; an effect the other way counts as inactive or inconclusive.

SMILES	KCNH2 WT inh	KCNH2 3.1 inh	MBNL1 CUG block	PLK1 PBD inh	VDR inh	CBFb-RUNX1 inh	VDR confirm	VDR FP fluor	VDR bla	VDR viability	TbPYK confirm	TbPYK orthogonal	others
CN1C(=O)C(=Cc2ccccc2OS(=O)(=O)c2ccccc2)C(=O)N(C)C1=O	4	3	1%	5.3µM*	25µM*	·	27*	11µM*	20%	-13%	20µM*	?
O=C1CCCC2[C@@H]3CCCN4CCC[C@@H](CN12)C34 (stereo partly specified)	·	·	·	·	3%	14%[21.7 µM]	·	·	·	·	·	·
C/C1=C\[C@@H](C)C/C=C/[C@H]2[C@@H]3O[C@]3(C)[C@@H](C)[C@H]3[C@H](Cc4c[nH]c5ccccc45)NC(=O)[C@]32C(=O)/C=C/C(=O)[C@@H]1O	0	1	-4%	?	?	-14%	·	·	·	·	·	·
CSCC[C@@H]1NC(=O)[C@@H](NC(=O)[C@H](CCCNC(=N)N)NC(=O)[C@H](CC(C)C)NC(=O)[C@H](CCSC)NC(=O)[C@H](CC(=O)O)NC(=O)[C@H](Cc2ccccc2)NC(=O)[C@@H](N)CC(=O)O)CSSC[C@@H](C(=O)N[C@@H](Cc2c[nH]c3ccccc23)C(=O)N[C@@H](CCC(N)=O)C(=O)N[C@H](C(=O)O)C(C)C)NC(=O)[C@@H]2CCCN2C(=O)[C@H](CCCNC(=N)N)NC(=O)[C@H](Cc2ccc(O)cc2)NC(=O)[C@H](C(C)C)NC(=O)[C@H](CCCNC(=N)N)NC(=O)CNC(=O)[C@H](CC(C)C)NC1=O	·	·	·	·	?	11%	·	·	·	·	·	·
O=C1NO[C@H]2[C@@H]1CN[C@@H]2C(=O)O	·	·	·	·	·	-13%	·	·	·	·	·	·
O=c1[nH]c2sccc2c2ccccc12	·	·	·	·	1%	6%	·	·	·	·	·	·
COc1ccc(-n2c(/C=C/c3ccc(O)c(OC)c3)nc3ccccc3c2=O)cc1	-12	-13	11%	47%	-16%	·	·	·	·	·	·	·
COc1ccc(CN2C(=O)NC(=O)/C(=C/c3ccc([N+](=O)[O-])s3)C2=O)cc1	0	-26	?	1.9µM*	22µM*	·	·	·	·	·	18µM*	32µM*
COc1ccccc1N1C(=O)NC(=O)/C(=C/c2ccc([N+](=O)[O-])s2)C1=O	-1	-21	?	3.4µM*	45µM*	?	·	·	·	·	?	?
O=C1NC(=S)NC(=O)C1=Cc1cccn1-c1ccc(O)cc1	3	7	?	2.4µM*	25µM*	-11%	8.4*	?	?	?	7.1µM*	16µM*
COc1ccccc1NS(=O)(=O)c1cc(NC(=O)c2ccc(Cl)nc2)ccc1N1CCCC1	-4	-32	·	4.7µM*	?	·	·	·	·	·	4.5µM*	6.3µM*
CC(C)n1c(O)c(C2c3cc(Cl)ccc3Oc3[nH]c(=O)n(C(C)C)c(=O)c32)c(=O)[nH]c1=O (stereo unspecified)	-1	0	·	1.3µM*	8.9µM*	-3%	4.2*	?	5.2µM*	?	·	·
C[C@@H](N)Cn1ccc2cc(F)c(Cl)cc21	·	·	·	·	-2%	1%[21.7 µM]	·	·	·	·	·	·
COc1ccc(N2C(=O)NC(=O)/C(=C\c3ccc([N+](=O)[O-])s3)C2=O)cc1	6	3	?	2.7µM*	71µM*	-23%	·	·	·	·	7.9µM*	16µM*
COc1ccc(N2C(=O)/C(=C/C=C/c3ccccc3[N+](=O)[O-])C(=O)NC2=S)cc1	1	4	-4%	1.3µM*	22µM*	-20%	3.4*	?	?	-21%	11µM*	25µM*
O=C(O)CCn1cc(C=C2C(=O)NC(=S)NC2=O)c(-c2ccccc2)n1	-5	-20	-12%	2.7µM*	10µM*	-7%	21*	?	15%	38%	1.6µM*	4.5µM*
Cc1cc(/C=C2\C(=O)NC(=O)N(c3cccc(F)c3)C2=O)c(C)n1-c1cc(C(=O)O)cc(C(=O)O)c1	-2	-5	9%	?	9%	-24%	·	·	·	·	·	·
[O]=[Cr](=[O])([OH])[O][Cr](=[O])(=[O])[OH]	·	·	·	·	-8%	?	·	·	·	·	·	·
O=C(O)/C=C/C(=O)c1ccc2c(c1)CCc1ccccc1-2	3	-1	·	6µM*	3.5µM*	·	3.8*	?	?	?	13µM*	16µM*
COC(=O)C1=C(c2ccc(F)cc2OCc2ccccc2)C[C@@H]2CC[C@H]1N2C(=O)NCc1ccc(N(C)C)cc1	-11	-29	·	-8%	10%	·	·	·	·	·	·	·
COc1cc2c(cc1O)[C@H]1Cc3ccc(OC)c(O)c3CN1CC2	·	·	·	·	-11%	2%[21.7 µM]	·	·	·	·	·	·	USP1-UAF1 confirm=?
CCc1nnc(NC(=O)CCc2nc(C3=CCN(C)CC3)no2)s1	-2	3	?	-10%	-9%	-6%	·	·	·	·	·	·
COc1ccc(N2C(=O)NC(=O)/C(=C/c3ccc([N+](=O)[O-])s3)C2=O)cc1	-5	7	?	3µM*	40µM*	?	·	·	·	·	6.3µM*	13µM*
COc1cccc(N2C(=O)NC(=O)/C(=C/c3ccc([N+](=O)[O-])s3)C2=O)c1	16	0	?	3µM*	?	?	·	·	·	·	13µM*	18µM*
